{
  "source": "PubChem BioAssay (Tox21)",
  "note": "Inconclusive results are not listed. The source made the active and inactive calls. The call rests on the fitted dose curve; in most records, active means well fitted activation curve with a large enough effect in the repeat runs; inconclusive means weak or mixed curves; inactive means no such curve, though single readings can be large or run the other way.",
  "data": [
    {"molecular_target": "Nuclear receptor subfamily 1 group I member 3 (Homo sapiens) (UniProt Q14994)", "sequence (Q14994 whole entry, looked up)": "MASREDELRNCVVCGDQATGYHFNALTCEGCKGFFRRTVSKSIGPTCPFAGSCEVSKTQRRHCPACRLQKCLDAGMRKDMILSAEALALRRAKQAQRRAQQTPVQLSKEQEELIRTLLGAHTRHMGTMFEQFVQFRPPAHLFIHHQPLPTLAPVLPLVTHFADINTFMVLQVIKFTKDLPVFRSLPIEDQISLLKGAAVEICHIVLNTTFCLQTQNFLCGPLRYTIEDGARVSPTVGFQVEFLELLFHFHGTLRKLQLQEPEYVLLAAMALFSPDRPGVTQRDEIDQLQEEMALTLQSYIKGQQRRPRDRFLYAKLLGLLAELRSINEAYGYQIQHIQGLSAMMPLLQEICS", "test": "qHTS assay to identify small molecule agonists of the constitutive androstane receptor (CAR) signaling pathway (AID 1224839); further: nearly all actives have a fitted effect of over 15% in size; further: potency means the concentration at half of the fitted maximal effect;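 on activation: HepG2 cells stably carrying human CAR and a CYP2B6 luciferase reporter; on the % scale 0 is the no-effect control and ±100 the full control effect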", "conditions": "HepG2 hCAR CYP2B6-luciferase, agonist mode, 24 h; series mostly up to 92.4 µM; activation: at the top concentration", "description": "National Center for Advancing Translational Sciences [NCATS] NIH Chemical Genomics Center [NCGC] U.S. Environmental Protection Agency [EPA] National Institutes of Environmental Health Sciences [NIEHS] National Toxicology Program [NTP] Assay overview: The constitutive androstane receptor (CAR) is a nuclear receptor which regulates multiple drug metabolizing enzymes (DMEs) and transporters. Activating CAR will generally increase the transcription and subsequent translation of CYP2B6 and CYP3A4. These two DMEs represent about 50% of the drug metabolizing potential in the body. […] Recently, there have also been studies performed indicating CARs role in energy metabolism and cancer therapy. Therefore, inducing CARs activity could have a potential effect on diabetes and cancer. Identifying environmental toxins and compounds which modulate CAR, through the use of the Tox21 10K compound collection, will be an important step in determining the toxicity and potential therapeutic effects these factors will have on the human body.\nAssay Protocol Summary: A double-stable (hCAR and CYP2B6-2.2kb) transfected cell line, derived from human hepatoma (HepG2) cells, was utilized for the duration of the quantitative high-throughput screens. The HepG2-CYP2B6-hCAR cells suspended in DMEM culture medium supplemented with 10% FBS, 5 ug/mL blasticidin, 0.5 mg/mL geneticin, 100 U/mL penicillin and 100 ug/mL streptomycin were dispensed at 2500 cells/4 uL/well in 1536-well white solid bottom plates using a Multidrop Combi. After the assay plates were incubated at 37 C/5% CO2 for 4 hrs, 23 nL of compounds at 15 concentrations (from 5-48 columns) or positive control (from 1 to 4 columns) were transferred to the assay plates using a Pintool station. One uL of PK11195, was added using a Flying Reagent Dispenser to generate a final concentration of 0.75 uM PK11195 inside each well. After a 24 hr incubation period at 37 C/5% CO2, four uL of ONE-Glo reagent was added into the assay plates using a Flying Reagent Dispenser. After a 30 min incubation period at room temperature, the luminescence intensity in the assay plates was measured using a ViewLux plate reader.", "values": [
      {"compound": "CCCCCCCCCCC1CO1", "note": "(stereo not given)", "activation": "-0.332% (inactive)"},
      {"compound": "C[C@H]1O[C@@H](n2cc(F)c(=O)[nH]c2=O)[C@H](O)[C@@H]1O", "activation": "-4.76% [at 42.5 µM] (inactive)"},
      {"compound": "Cn1cnc2c(=O)[nH]c(N)nc21", "activation": "10.9% (inactive)"},
      {"compound": "CC(C)CCOC(=O)CC(C)C", "activation": "-6.77% (inactive)"},
      {"compound": "C=CCSCC1Nc2cc(Cl)c(S(N)(=O)=O)cc2S(=O)(=O)N1", "note": "(stereo not given)", "activation": "4.3% [at 42.5 µM] (inactive)"},
      {"compound": "CO", "activation": "-0.825% (inactive)"},
      {"compound": "CN(C)CCOC(c1ccc(Cl)cc1)c1ccccn1", "note": "(stereo not given)", "activation": "-5.55% [at 42.5 µM] (inactive)"},
      {"compound": "CC(=O)NC(Cc1ccccc1)C(=O)O", "note": "(stereo not given)", "activation": "-2.56% [at 42.5 µM] (inactive)"},
      {"compound": "CCCc1ccc(N)cc1", "activation": "7.23% (inactive)"},
      {"compound": "CCN1CCCC(OC(=O)C(c2ccccc2)c2ccccc2)C1", "note": "(stereo not given)", "activation": "4.31% [at 42.5 µM] (inactive)"},
      {"compound": "NC(=O)Nc1nc2ccccc2[nH]1", "activation": "9.27% (inactive)"},
      {"compound": "CCCCNc1ccccc1", "activation": "-2.44% (inactive)"},
      {"compound": "CCCCCCCCCCCCCCCCCCOCC(O)CO", "note": "(stereo not given)", "activation": "-1.73% [at 42.5 µM] (inactive)"},
      {"compound": "COC(=O)C1=C(C)NC(C)=C(C(=O)OCC(C)=O)C1c1ccccc1[N+](=O)[O-]", "note": "(stereo not given)", "activation": "1.03% [at 42.5 µM] (inactive)"},
      {"compound": "CC(C)(O)c1ccccc1", "activation": "0.431% (inactive)"},
      {"compound": "NC(=O)CCCCC1CCSS1", "note": "(stereo not given)", "activation": "-0.626% [at 42.5 µM] (inactive)"},
      {"compound": "CCCCCCCCN(C)CCCCCCCC", "activation": "-3.73% (inactive)"},
      {"compound": "C=C(C)C1CC=C(C)C(O)C1", "note": "(stereo not given)", "activation": "0.576% (inactive)"},
      {"compound": "CNC(=O)c1c(I)c(NC(=O)CCCCC(=O)Nc2c(I)c(C(=O)O)c(I)c(C(=O)NC)c2I)c(I)c(C(=O)O)c1I", "activation": "8.61% [at 42.5 µM] (inactive)"},
      {"compound": "CCN1CCCC1CNC(=O)c1cc(S(N)(=O)=O)ccc1OC", "note": "(stereo not given)", "activation": "-3.26% (inactive)"},
      {"compound": "CCCOc1ccccc1-c1nc2n[nH]nc2c(=O)[nH]1", "activation": "-2.67% [at 42.5 µM] (inactive)"},
      {"compound": "Cc1cc(C)c(NC(=O)CN(CC(=O)O)CC(=O)O)c(C)c1Br", "activation": "-5.45% [at 42.5 µM] (inactive)"},
      {"compound": "CC12CCC(CC1=O)C2(C)C", "note": "(stereo not given)", "activation": "-0.0471% (inactive)"},
      {"compound": "Cc1ccc(N)cc1[N+](=O)[O-]", "activation": "5.9% (inactive)"},
      {"compound": "C1C2OC2C2C1C1CC2C2OC12", "note": "(stereo not given)", "activation": "1.24% (inactive)"},
      {"compound": "O=[N+]([O-])c1ccc(CCO)cc1", "activation": "0.711% (inactive)"},
      {"compound": "CCCc1ccccc1O", "activation": "-0.26% (inactive)"},
      {"compound": "COCCOC(=O)CC#N", "activation": "-0.212% (inactive)"},
      {"compound": "O=S(=O)(c1cccc2cnccc12)N1CCCNCC1", "activation": "-8% [at 42.5 µM] (inactive)"},
      {"compound": "O=C(O)CCNC(=O)c1ccc(N=Nc2ccc(O)c(C(=O)O)c2)cc1", "activation": "-0.708% [at 42.5 µM] (inactive)"},
      {"compound": "Oc1ccc2c(c1)OC[C@@H](N1CCC(O)(c3ccc(F)cc3)CC1)[C@H]2O", "Potency": "3.76 µM (active)"},
      {"compound": "CCN1CCN(c2cc3c(cc2F)c(=O)c(C(=O)O)cn3C2CC2)CC1", "activation": "0.48% [at 42.5 µM] (inactive)"},
      {"compound": "C#CC(O)CCCCC", "note": "(stereo not given)", "activation": "1.02% (inactive)"},
      {"compound": "COC(=O)CCCC(=O)O", "activation": "-2.06% (inactive)"},
      {"compound": "C=C[Si](OC)(OC)OC", "activation": "0.988% (inactive)"},
      {"compound": "CCC(=O)/C=C/c1ccc(OC)cc1", "Potency": "54.5 µM (active)"},
      {"compound": "O=C(O)C(O)[C@H](O)[C@@H](O)[C@H](O)[C@H](O)CO", "note": "(stereo not given in full)", "activation": "8.42% (inactive)"},
      {"compound": "c1ccc(SCCSc2ccccc2)cc1", "Potency": "17.1 µM (active)"},
      {"compound": "COc1ccc2cc(C=O)ccc2c1", "activation": "5.94% [at 42.5 µM] (inactive)"},
      {"compound": "Cc1c(F)cc2c(=O)c(C(=O)O)cn3c2c1CCC3C", "note": "(stereo not given)", "activation": "-1.37% [at 42.5 µM] (inactive)"}
    ]}
  ]
}
